{
  "source": "paper PMC7862700",
  "about": "“An all-to-all approach to the identification of sequence-specific readers for epigenetic DNA modifications on cytosine”",
  "assay_in_all_cases": "DAPPL (digital affinity profiling via proximity ligation, sequencing); 10 mM Tris-HCl pH 7.5, 50 mM NaCl, 1 mM DTT, 4% glycerol, room temperature, 30 min; GST-TFs on glutathione beads, 16-mer random dsDNA library, 0.1% formaldehyde crosslink after washing; high values mean tight binding",
  "conditions_in_all_cases": "protein: recombinant; tags: N-terminal GST; dsDNA, one strand shown",
  "key": {"FLI1": {"target": "T1, FLI1 (Homo sapiens, UniProt Q01543 1-452)", "T1 sequence": "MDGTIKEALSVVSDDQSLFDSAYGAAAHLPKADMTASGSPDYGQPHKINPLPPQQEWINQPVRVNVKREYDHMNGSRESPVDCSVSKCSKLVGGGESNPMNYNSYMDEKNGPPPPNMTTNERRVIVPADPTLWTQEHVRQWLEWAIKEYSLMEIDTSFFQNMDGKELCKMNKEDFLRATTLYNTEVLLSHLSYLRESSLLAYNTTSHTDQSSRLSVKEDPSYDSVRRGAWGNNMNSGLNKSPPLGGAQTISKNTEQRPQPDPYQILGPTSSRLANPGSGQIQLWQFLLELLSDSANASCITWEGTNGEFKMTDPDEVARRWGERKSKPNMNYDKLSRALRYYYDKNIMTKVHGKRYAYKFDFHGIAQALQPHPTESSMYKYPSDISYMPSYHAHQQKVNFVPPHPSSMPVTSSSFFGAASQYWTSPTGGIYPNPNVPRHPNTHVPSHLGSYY", "method_in_brief": "(§1)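 Sequencing on an Illumina NextSeq500 followed washing, crosslinking with 0.1% formaldehyde, proximity ligation (BsaI/T4 ligase, 1 h, 37 °C) and PCR amplification of pools that had been incubated for 30 min at room temperature with 200 nmole of a random double-stranded 16-mer DNA library in Tris/NaCl/DTT/glycerol buffer. Each pool held DNA-barcoded human transcription factors, expressed in yeast as GST fusions and captured on glutathione beads, plus a tag-only sample. Binding signal is a hexamer's read frequency for a factor divided by its frequency in the tag-only sample.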"}, "ELK1": {"target": "T2, ELK1 (Homo sapiens, UniProt P19419 1-428)", "T2 sequence": "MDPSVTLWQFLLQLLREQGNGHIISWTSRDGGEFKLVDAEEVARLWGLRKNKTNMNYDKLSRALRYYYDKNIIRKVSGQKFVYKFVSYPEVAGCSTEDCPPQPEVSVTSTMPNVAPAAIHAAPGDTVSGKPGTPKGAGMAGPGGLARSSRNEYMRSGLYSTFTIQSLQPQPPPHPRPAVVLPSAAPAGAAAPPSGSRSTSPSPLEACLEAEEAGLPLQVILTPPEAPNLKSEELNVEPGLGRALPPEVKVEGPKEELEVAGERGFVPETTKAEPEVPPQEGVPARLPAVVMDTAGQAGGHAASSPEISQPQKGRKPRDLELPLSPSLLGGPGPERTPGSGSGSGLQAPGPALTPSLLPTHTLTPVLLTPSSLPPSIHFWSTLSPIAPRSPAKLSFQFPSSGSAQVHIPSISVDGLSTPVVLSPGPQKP", "method_in_brief": "as §1"}, "ELF1": {"target": "ELF1 (Homo sapiens, UniProt P32519 1-619)", "sequence (P32519 whole entry)": "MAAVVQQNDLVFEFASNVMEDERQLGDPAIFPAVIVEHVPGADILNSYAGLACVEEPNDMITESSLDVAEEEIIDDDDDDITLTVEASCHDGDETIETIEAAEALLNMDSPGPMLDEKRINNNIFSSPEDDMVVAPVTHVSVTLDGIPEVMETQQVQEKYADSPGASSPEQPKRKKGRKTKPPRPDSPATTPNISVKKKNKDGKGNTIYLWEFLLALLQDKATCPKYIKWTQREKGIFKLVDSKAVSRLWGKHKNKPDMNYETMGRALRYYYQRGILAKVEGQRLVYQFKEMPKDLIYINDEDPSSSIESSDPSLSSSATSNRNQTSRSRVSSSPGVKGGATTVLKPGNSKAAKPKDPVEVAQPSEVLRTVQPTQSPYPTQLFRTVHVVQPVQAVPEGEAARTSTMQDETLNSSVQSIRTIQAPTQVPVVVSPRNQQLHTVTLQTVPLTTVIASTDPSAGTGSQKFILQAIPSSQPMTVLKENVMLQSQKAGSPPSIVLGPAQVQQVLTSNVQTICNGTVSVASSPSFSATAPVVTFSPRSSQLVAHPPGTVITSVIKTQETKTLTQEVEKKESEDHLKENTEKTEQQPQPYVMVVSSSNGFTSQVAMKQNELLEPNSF", "method_in_brief": "as §1"}, "EHF": {"target": "T3, EHF (Homo sapiens, UniProt Q9NZC4 1-300)", "T3 sequence": "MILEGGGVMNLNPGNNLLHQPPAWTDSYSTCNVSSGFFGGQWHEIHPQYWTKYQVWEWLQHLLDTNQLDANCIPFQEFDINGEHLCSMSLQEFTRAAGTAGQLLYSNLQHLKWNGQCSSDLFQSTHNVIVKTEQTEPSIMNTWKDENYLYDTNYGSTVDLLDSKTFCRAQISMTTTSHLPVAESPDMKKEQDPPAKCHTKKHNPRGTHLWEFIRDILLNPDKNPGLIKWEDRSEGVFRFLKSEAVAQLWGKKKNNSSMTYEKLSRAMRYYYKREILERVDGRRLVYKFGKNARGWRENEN", "method_in_brief": "as §1"}, "SPI1": {"target": "SPI1 (Homo sapiens, UniProt P17947 1-270)", "method_in_brief": "as §1"}, "SPIB": {"target": "SPIB (Homo sapiens, UniProt Q01892 1-262)", "sequence (Q01892 whole entry)": "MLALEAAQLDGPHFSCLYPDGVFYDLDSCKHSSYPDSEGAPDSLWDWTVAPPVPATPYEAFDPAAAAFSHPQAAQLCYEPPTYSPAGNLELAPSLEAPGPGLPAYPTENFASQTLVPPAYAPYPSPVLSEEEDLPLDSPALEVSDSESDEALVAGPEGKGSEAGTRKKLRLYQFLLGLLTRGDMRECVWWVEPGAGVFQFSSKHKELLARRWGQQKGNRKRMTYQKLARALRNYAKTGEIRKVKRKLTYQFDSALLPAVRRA", "method_in_brief": "as §1"}, "ETV5": {"target": "ETV5 (Homo sapiens, UniProt P41161 1-510)", "sequence (P41161 whole entry)": "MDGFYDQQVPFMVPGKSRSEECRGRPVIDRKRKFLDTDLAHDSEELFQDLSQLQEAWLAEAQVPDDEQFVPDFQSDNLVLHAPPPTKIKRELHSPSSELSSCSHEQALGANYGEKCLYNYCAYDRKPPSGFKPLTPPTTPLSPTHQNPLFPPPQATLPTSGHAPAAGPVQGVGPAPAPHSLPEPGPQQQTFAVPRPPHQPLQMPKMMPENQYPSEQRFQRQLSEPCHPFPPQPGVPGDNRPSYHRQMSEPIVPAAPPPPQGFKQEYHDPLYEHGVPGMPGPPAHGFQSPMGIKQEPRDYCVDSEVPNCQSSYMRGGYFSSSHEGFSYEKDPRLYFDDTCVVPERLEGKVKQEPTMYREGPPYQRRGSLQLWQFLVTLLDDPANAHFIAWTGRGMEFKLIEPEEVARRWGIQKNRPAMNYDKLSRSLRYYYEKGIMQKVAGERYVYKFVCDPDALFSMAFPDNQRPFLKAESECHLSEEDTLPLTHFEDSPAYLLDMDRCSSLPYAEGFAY", "method_in_brief": "as §1"}, "SPIC": {"target": "T4, SPIC (Homo sapiens, UniProt Q8N5J4 1-248)", "T4 sequence": "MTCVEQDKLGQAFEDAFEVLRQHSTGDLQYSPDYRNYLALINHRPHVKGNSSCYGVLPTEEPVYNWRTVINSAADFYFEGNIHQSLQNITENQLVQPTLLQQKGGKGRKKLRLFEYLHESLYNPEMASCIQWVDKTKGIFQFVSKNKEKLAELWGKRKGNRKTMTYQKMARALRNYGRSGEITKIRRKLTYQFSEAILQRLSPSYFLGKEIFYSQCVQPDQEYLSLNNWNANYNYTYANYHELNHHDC", "method_in_brief": "as §1"}, "ETV1": {"target": "ETV1 (Homo sapiens, UniProt P50549 1-477)", "sequence (P50549 whole entry)": "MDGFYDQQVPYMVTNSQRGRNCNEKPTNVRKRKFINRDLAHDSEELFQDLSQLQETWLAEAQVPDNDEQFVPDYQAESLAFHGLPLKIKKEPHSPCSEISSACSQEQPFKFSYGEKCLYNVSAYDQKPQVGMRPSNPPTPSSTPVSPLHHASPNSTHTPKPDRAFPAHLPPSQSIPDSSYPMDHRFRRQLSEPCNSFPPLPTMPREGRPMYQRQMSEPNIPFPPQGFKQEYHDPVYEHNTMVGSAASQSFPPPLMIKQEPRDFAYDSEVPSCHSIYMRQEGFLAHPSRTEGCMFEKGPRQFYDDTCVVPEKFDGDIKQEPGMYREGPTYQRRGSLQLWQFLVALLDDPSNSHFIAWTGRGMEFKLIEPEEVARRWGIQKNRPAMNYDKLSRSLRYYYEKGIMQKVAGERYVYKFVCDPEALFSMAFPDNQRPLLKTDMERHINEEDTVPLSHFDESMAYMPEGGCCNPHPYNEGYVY", "method_in_brief": "as §1"}, "SPDEF": {"target": "T5, SPDEF (Homo sapiens, UniProt O95238 1-335)", "T5 sequence": "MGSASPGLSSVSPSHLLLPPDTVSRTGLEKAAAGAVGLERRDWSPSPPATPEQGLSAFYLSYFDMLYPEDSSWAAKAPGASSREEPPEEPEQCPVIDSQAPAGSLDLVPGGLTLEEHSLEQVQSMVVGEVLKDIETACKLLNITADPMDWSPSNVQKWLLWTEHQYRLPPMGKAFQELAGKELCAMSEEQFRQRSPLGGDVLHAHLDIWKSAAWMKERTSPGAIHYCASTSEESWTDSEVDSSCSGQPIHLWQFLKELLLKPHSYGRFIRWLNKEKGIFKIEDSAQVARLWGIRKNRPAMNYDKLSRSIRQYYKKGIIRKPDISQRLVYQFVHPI", "method_in_brief": "as §1"}, "ETV6": {"target": "ETV6 (Homo sapiens, UniProt P41212 1-452)", "sequence (P41212 whole entry)": "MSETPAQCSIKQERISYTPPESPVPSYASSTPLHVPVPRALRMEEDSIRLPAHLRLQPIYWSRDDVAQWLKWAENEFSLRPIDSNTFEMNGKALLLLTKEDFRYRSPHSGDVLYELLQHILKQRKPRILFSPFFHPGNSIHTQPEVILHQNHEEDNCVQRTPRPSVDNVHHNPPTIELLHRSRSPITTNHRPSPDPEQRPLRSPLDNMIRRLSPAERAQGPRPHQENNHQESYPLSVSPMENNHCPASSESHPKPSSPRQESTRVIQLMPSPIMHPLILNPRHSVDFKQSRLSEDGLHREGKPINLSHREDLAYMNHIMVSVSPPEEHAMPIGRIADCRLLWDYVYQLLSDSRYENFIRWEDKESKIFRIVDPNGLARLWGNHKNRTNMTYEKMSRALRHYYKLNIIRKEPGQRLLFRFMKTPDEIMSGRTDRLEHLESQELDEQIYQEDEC", "method_in_brief": "as §1"}, "ERG": {"target": "T6, ERG (Homo sapiens, UniProt P11308 1-479)", "T6 sequence": "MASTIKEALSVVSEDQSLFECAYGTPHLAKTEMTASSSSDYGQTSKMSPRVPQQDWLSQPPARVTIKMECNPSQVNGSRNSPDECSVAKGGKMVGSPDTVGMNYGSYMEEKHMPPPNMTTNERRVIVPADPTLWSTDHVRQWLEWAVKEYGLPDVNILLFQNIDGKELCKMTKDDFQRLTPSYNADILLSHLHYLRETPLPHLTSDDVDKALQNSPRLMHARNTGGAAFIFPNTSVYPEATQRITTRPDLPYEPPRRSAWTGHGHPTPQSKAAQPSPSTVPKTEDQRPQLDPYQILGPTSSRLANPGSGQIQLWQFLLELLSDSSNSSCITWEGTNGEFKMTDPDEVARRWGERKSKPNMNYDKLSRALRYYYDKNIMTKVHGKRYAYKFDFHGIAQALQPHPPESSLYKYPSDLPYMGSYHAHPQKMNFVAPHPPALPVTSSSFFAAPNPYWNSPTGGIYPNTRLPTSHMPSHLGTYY", "method_in_brief": "as §1"}, "FEV": {"target": "T7, FEV (Homo sapiens, UniProt Q99581 1-238)", "T7 sequence": "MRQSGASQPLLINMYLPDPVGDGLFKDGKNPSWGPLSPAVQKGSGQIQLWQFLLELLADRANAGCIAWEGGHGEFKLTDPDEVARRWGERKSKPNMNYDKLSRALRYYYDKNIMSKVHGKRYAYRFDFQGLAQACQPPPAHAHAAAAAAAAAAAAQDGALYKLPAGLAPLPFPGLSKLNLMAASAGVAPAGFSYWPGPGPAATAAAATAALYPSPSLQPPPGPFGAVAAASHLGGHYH", "method_in_brief": "as §1"}, "ELF4": {"target": "ELF4 (Homo sapiens, UniProt Q99607 1-663)", "sequence (Q99607 whole entry)": "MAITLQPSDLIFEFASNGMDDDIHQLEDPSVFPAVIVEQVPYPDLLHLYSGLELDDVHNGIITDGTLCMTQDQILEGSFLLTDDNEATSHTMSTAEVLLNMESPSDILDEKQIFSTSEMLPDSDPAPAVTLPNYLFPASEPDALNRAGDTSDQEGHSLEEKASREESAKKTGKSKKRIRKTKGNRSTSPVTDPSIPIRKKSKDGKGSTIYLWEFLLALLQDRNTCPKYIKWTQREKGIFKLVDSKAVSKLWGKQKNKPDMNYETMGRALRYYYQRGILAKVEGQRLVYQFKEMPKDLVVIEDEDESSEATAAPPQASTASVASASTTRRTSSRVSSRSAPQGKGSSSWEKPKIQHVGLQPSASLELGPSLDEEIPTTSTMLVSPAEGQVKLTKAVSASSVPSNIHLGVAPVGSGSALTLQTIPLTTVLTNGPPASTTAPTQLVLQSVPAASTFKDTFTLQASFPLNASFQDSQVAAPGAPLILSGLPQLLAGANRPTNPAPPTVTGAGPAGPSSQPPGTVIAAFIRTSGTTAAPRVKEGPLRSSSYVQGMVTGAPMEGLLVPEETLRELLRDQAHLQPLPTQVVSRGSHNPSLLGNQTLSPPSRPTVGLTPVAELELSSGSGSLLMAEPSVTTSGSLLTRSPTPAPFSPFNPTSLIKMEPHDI", "method_in_brief": "as §1"}, "ETV3L": {"target": "T8, ETV3L (Homo sapiens, UniProt Q6ZN32 1-361)", "T8 sequence": "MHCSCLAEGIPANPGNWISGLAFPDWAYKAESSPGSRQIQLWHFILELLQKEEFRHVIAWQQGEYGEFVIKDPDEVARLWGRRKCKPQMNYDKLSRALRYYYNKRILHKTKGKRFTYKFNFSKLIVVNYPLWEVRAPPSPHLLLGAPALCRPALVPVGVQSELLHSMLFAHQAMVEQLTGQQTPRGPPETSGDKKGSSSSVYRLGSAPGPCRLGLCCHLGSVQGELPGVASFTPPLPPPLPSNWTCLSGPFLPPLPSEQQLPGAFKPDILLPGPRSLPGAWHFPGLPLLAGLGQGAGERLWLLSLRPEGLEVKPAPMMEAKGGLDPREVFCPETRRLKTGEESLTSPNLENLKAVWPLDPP", "method_in_brief": "as §1"}, "ETV3": {"target": "T9, ETV3 (Homo sapiens, UniProt P41162-2 1-143)", "T9 sequence": "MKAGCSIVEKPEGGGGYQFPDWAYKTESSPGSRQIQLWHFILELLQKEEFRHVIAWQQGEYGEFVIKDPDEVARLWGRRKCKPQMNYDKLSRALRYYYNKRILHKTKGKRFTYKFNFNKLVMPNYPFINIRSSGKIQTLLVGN", "method_in_brief": "as §1"}},
  "data": [
    {"sequence": "ACGGTT", "values": [
      {"measurement": "binding signal", "setting": "FLI1", "result": "1.07 fold enrichment (6-mer frequency, TF over GST control)"},
      {"measurement": "binding signal", "setting": "ELK1", "result": "1.02 fold enrichment (6-mer frequency, TF over GST control)"},
      {"measurement": "binding signal", "setting": "ELF1", "result": "1.03 fold enrichment (6-mer frequency, TF over GST control)"},
      {"measurement": "binding signal", "setting": "EHF", "result": "1.04 fold enrichment (6-mer frequency, TF over GST control)"},
      {"measurement": "binding signal", "setting": "SPI1", "result": "1.02 fold enrichment (6-mer frequency, TF over GST control)"},
      {"measurement": "binding signal", "setting": "SPIB", "result": "1.02 fold enrichment (6-mer frequency, TF over GST control)"},
      {"measurement": "binding signal", "setting": "ETV5", "result": "1 fold enrichment (6-mer frequency, TF over GST control)"},
      {"measurement": "binding signal", "setting": "SPIC", "result": "1.04 fold enrichment (6-mer frequency, TF over GST control)"},
      {"measurement": "binding signal", "setting": "ETV1", "result": "1.08 fold enrichment (6-mer frequency, TF over GST control)"},
      {"measurement": "binding signal", "setting": "SPDEF", "result": "1.04 fold enrichment (6-mer frequency, TF over GST control)"},
      {"measurement": "binding signal", "setting": "ETV6", "result": "1.01 fold enrichment (6-mer frequency, TF over GST control)"}
    ]},
    {"sequence": "AGTGAC", "values": [
      {"measurement": "binding signal", "setting": "FLI1", "result": "1.07 fold enrichment (6-mer frequency, TF over GST control)"},
      {"measurement": "binding signal", "setting": "ELK1", "result": "1 fold enrichment (6-mer frequency, TF over GST control)"},
      {"measurement": "binding signal", "setting": "ERG", "result": "1.1 fold enrichment (6-mer frequency, TF over GST control)"},
      {"measurement": "binding signal", "setting": "EHF", "result": "1.08 fold enrichment (6-mer frequency, TF over GST control)"},
      {"measurement": "binding signal", "setting": "SPI1", "result": "1.33 fold enrichment (6-mer frequency, TF over GST control)"},
      {"measurement": "binding signal", "setting": "SPIB", "result": "1.04 fold enrichment (6-mer frequency, TF over GST control)"},
      {"measurement": "binding signal", "setting": "FEV", "result": "1.11 fold enrichment (6-mer frequency, TF over GST control)"},
      {"measurement": "binding signal", "setting": "ETV5", "result": "1.05 fold enrichment (6-mer frequency, TF over GST control)"},
      {"measurement": "binding signal", "setting": "SPIC", "result": "1.04 fold enrichment (6-mer frequency, TF over GST control)"},
      {"measurement": "binding signal", "setting": "ELF4", "result": "1.05 fold enrichment (6-mer frequency, TF over GST control)"},
      {"measurement": "binding signal", "setting": "ETV1", "result": "1.03 fold enrichment (6-mer frequency, TF over GST control)"},
      {"measurement": "binding signal", "setting": "ETV3L", "result": "1.1 fold enrichment (6-mer frequency, TF over GST control)"},
      {"measurement": "binding signal", "setting": "ETV3", "result": "1.1 fold enrichment (6-mer frequency, TF over GST control)"},
      {"measurement": "binding signal", "setting": "ETV6", "result": "1.11 fold enrichment (6-mer frequency, TF over GST control)"}
    ]}
  ]
}
